The campaign covered roughly 39,000 compounds. About 3,300 (8.5%) were called active. This excerpt belongs to a sample that is enriched for actives.
test system: HepG2; experiment: cytotoxicity call (relative viability < 0.9); settings: 10 µM

Structure (SMILES)	cytotoxicity call
O=C(/C=C/c1ccc(O)c(O)c1)O[C@@H]1C[C@](O)(C(=O)O)C[C@@H](O)[C@H]1O	inactive
C[C@@H]1CN([C@H](C)CO)C(=O)c2cc(NC(=O)NC3CCCCC3)ccc2O[C@H]1CN(C)C(=O)Nc1ccc(C(F)(F)F)cc1	inactive
CS(=O)(=O)N1C[C@H]2CN(C(=O)c3cnccn3)C[C@@H]2C1	inactive
CCCNC(=O)N[C@@H]1CC[C@@H](CC(=O)N2CCN(C)CC2)O[C@@H]1CO	inactive
C[C@H]1CN([C@@H](C)CO)S(=O)(=O)c2ccc(C#Cc3ccncc3)cc2O[C@H]1CN(C)C(=O)C1CCCCC1	inactive
CCS(=O)(=O)Nc1ccc2c(c1)C(=O)N(C)[C@H]1CC[C@@H](CC(=O)NCCOC)O[C@H]1CO2	inactive
COCC(=O)N1C[C@@H](C)[C@H](OC)CN(C)C(=O)c2ccc(NC(=O)Nc3ccccc3)cc2OC[C@H]1C	inactive
C[C@@](Cc1ccccc1)(NC(=O)CN)c1ccccc1	inactive
C[C@H]1CN([C@@H](C)CO)C(=O)c2cccc(NC(=O)c3ccc(-c4nccs4)cc3)c2O[C@@H]1CN(C)Cc1ccc(Cl)c(Cl)c1	inactive
COCCNC(=O)C[C@H]1CC[C@H]2[C@H](COc3ccc(NC(=O)Nc4cccc(F)c4)cc3C(=O)N2C)O1	inactive
CN1C(=O)c2cc(NC(=O)C3CCC3)ccc2OC[C@H]2O[C@H](CC(=O)NCCc3ccncc3)CC[C@@H]21	inactive
C[C@@H]1CN([C@@H](C)CO)C(=O)Cc2cc(NC(=O)Nc3ccccc3)ccc2O[C@@H]1CN(C)Cc1ccc(Cl)c(Cl)c1	active
COc1ccc(NC(=O)N(C)C[C@H]2Oc3c(NC(=O)c4cnccn4)cccc3C(=O)N([C@H](C)CO)C[C@@H]2C)cc1	inactive
C[C@@H]1CN([C@H](C)CO)C(=O)c2cc(NC(=O)Nc3cccc4ccccc34)ccc2O[C@@H]1CN(C)CC1CCCCC1	active
C[C@H]1CCCN(C(=O)N2c3ccccc3Sc3ccccc32)C1	inactive
CC(C)CC(=O)Nc1cncc(-c2ccc3[nH]nc(-c4nc5cncc(-c6cccc(F)c6)c5[nH]4)c3c2)c1	active
C[C@H](CO)N1C[C@H](C)[C@H](CN(C)S(C)(=O)=O)Oc2ccc(NC(=O)Cc3ccccc3)cc2C1=O	inactive
COc1ccc(NC(=O)Nc2cccc3c2O[C@@H](CN(C)Cc2ccc(C(F)(F)F)cc2)[C@H](C)CN([C@@H](C)CO)C3=O)cc1	inactive
CCc1nn(CCCN2CCN(c3cccc(Cl)c3)CC2)c(=O)n1CCOc1ccccc1	active
COc1ccc(C[C@@H]2c3cc(OC)c(OC)cc3CC[N@+]2(C)CCC(=O)OCCCCCOC(=O)CC[N@@+]2(C)CCc3cc(OC)c(OC)cc3[C@H]2Cc2ccc(OC)c(OC)c2)cc1OC	active
COc1ccc(S(=O)(=O)N(C)C[C@@H]2OCCCC[C@H](C)Oc3ccc(NC(=O)c4ccccc4)cc3C(=O)N([C@H](C)CO)C[C@@H]2C)cc1	inactive
C[C@H]1CN([C@@H](C)CO)C(=O)c2cc(NC(=O)CCC(F)(F)F)ccc2O[C@H]1CN(C)Cc1ccc(Oc2ccccc2)cc1	active
C[C@@H]1CN([C@@H](C)CO)C(=O)c2cccc(NC(=O)Nc3ccccc3)c2O[C@H]1CN(C)Cc1ccc(-c2ccccc2)cc1	inactive
O=C(C=Cc1ccc(O)cc1)c1ccccc1	active

Structure (SMILES)	cytotoxicity call
CN1CCN(C(=O)C[C@H]2CC[C@H]3[C@H](COc4ccc(NC(=O)c5cscn5)cc4C(=O)N3C)O2)CC1	inactive
CNC[C@H]1Oc2cc(C#CC(C)(C)O)ccc2S(=O)(=O)N([C@H](C)CO)C[C@H]1C	inactive
COCC#Cc1ccc2c(c1)O[C@H](CN(C)Cc1ccc(F)cc1)[C@H](C)CN([C@@H](C)CO)S2(=O)=O	inactive
Cc1cc(C(=O)Nc2cccc3c2O[C@@H](CN(C)S(=O)(=O)c2cn(C)cn2)[C@@H](C)CN([C@H](C)CO)C3=O)n(C)n1	inactive
COCC(=O)Nc1ccc2c(c1)[C@@H]1C[C@@H](CC(=O)N3CCOCC3)O[C@H](CO)[C@@H]1O2	inactive
COCC#Cc1ccc2c(c1)O[C@@H](CN(C)S(=O)(=O)c1cccc(F)c1)[C@H](C)CN([C@H](C)CO)S2(=O)=O	inactive
COc1ccc(NC(=O)N(C)C[C@@H]2Oc3ccc(NC(=O)CCN4CCOCC4)cc3CC(=O)N([C@H](C)CO)C[C@@H]2C)cc1	inactive
COC(=O)C1=CC(CCCO)=C[C@@H](c2ccc(CN3CCCC3)cc2)N(Cc2sc3ccccc3c2Cl)C=C1C(=O)OC	inactive
C=CCOC(=O)[C@H]1[C@@H]2C(=O)O[C@@H](c3ccccc3)[C@@H](c3ccccc3)N2[C@@H](c2ccc(OCCOC(=O)[C@H]3C[C@H]4C(=O)NCC(=O)N4[C@H]3c3cccc(OCCO)c3)cc2)[C@]12C(=O)Nc1ccc(I)cc12	inactive
O=C1CN(S(=O)(=O)Cc2ccccc2)C[C@@H]2[C@@H](c3ccc(C#Cc4ccc(F)cc4)cc3)[C@@H](CO)N12	active
C[C@@H]1CCCCO[C@@H](CN(C)CC2CC2)[C@H](C)CN([C@@H](C)CO)C(=O)c2cc(NC(=O)NC3CCCCC3)ccc2O1	inactive
C[C@@H]1CCCCO[C@@H](CN(C)CC2CCCCC2)[C@@H](C)CN([C@@H](C)CO)C(=O)c2cc(NC(=O)C3CCCCC3)ccc2O1	active
CO[C@@H]1CN(C)C(=O)c2cc(NC(=O)C3CC3)ccc2OC[C@H](C)N(C(=O)Cc2ccccn2)C[C@H]1C	inactive
C[C@H]1CN([C@@H](C)CO)C(=O)Cc2cc(NC(=O)Cc3cn(C)c4ccccc34)ccc2O[C@@H]1CN(C)S(C)(=O)=O	inactive
COc1ccc(NC(=O)Nc2cccc3c2O[C@H](CN(C)Cc2ccc(C(=O)Nc4ccccc4N)cc2)[C@@H](C)CN([C@@H](C)CO)C3=O)cc1	inactive
COc1cc(C)nc(SCC(N)=O)n1	inactive
COc1cc(NS(C)(=O)=O)ccc1Nc1c2ccccc2nc2ccccc12	active
C[C@@H]1CCCCO[C@H](CN(C)C(=O)Nc2ccccc2)[C@@H](C)CN([C@@H](C)CO)C(=O)c2cc(NC(=O)c3ccccc3)ccc2O1	inactive
COc1ccc(NC(=O)Nc2ccc3c(c2)C(=O)N([C@H](C)CO)C[C@@H](C)[C@H](CN(C)C(=O)Nc2ccc4c(c2)OCO4)OCCCC[C@@H](C)O3)cc1	inactive
C[C@@H]1CCCCO[C@@H](CN(C)Cc2ccc(Cl)c(Cl)c2)[C@H](C)CN([C@@H](C)CO)C(=O)c2cc(NC(=O)Nc3cccc4ccccc34)ccc2O1	inactive
CC(C)=CCC/C(C)=C/CO	inactive
C[C@H]1CN([C@@H](C)CO)C(=O)c2cccc(NC(=O)C3CCOCC3)c2O[C@@H]1CN(C)S(=O)(=O)c1ccc(F)cc1	inactive
C[C@@H]1CN([C@@H](C)CO)C(=O)c2cc(NS(=O)(=O)c3ccc(F)cc3)ccc2O[C@@H](C)CCCCO[C@H]1CN(C)C(=O)Nc1cccc2ccccc12	inactive
COc1ccc(S(=O)(=O)Nc2ccc3c(c2)C(=O)N([C@@H](C)CO)C[C@@H](C)[C@H](CN(C)S(=O)(=O)c2ccc(Cl)cc2)OCCCC[C@@H](C)O3)cc1	inactive

Structure (SMILES)	cytotoxicity call
Cc1noc(C)c1NC(=O)Nc1cccc2c1O[C@H](CN(C)Cc1ccc(C(F)(F)F)cc1)[C@@H](C)CN([C@H](C)CO)C2=O	inactive
O=C(O)c1ccc(N[C@@H]2O[C@H](CO)[C@@H](O)[C@@H]2O)cc1	inactive
C[C@@H]1CCCCO[C@@H](CN(C)Cc2ccc(C(=O)O)cc2)[C@H](C)CN([C@H](C)CO)C(=O)c2cc(NC(=O)Cc3ccccc3)ccc2O1	inactive
C[C@@H]1CCCCO[C@H](CN(C)S(=O)(=O)c2ccc(Cl)cc2)[C@@H](C)CN([C@@H](C)CO)C(=O)c2cc(NS(=O)(=O)c3cccs3)ccc2O1	inactive
C[C@H]1CN([C@@H](C)CO)C(=O)c2cc(NC(=O)CCN3CCOCC3)ccc2O[C@H]1CN(C)C(=O)Nc1ccc2c(c1)OCO2	inactive
C[C@@H]1CCCCO[C@H](CN(C)Cc2ccc(Cl)c(Cl)c2)[C@@H](C)CN([C@H](C)CO)C(=O)c2cc(NS(=O)(=O)c3ccc(Cl)cc3)ccc2O1	active
COc1ccc(S(=O)(=O)Nc2ccc3c(c2)C(=O)N([C@@H](C)CO)C[C@H](C)[C@@H](CN(C)S(=O)(=O)c2cn(C)cn2)O3)cc1	inactive
Cc1ccc(S(=O)(=O)Nc2cccc3c2O[C@@H](CN(C)C(=O)Nc2cccc4ccccc24)[C@@H](C)CN([C@H](C)CO)C3=O)cc1	inactive
C[C@@H]1CN([C@H](C)CO)C(=O)c2cc(NC(=O)C3CC3)ccc2O[C@@H]1CN(C)Cc1ccc2c(c1)OCO2	inactive
COc1cccc(-c2cn(CC[C@@H]3CC[C@H](NC(=O)CN(C)C)[C@H](CO)O3)nn2)c1	inactive
COc1ccc(NC(=O)N[C@@H]2CC[C@H](CCNC(=O)CN3CCOCC3)O[C@@H]2CO)cc1	inactive
C[C@@H]1CN([C@@H](C)CO)C(=O)c2cccc(NC(=O)Nc3ccc(F)cc3)c2O[C@@H]1CN(C)Cc1ccc(Cl)c(Cl)c1	inactive
C[C@@H]1CN([C@H](C)CO)C(=O)c2cccc(NC(=O)C3CC3)c2O[C@H]1CN(C)Cc1ccc2c(c1)OCO2	inactive
C[C@H]1CN([C@@H](C)CO)C(=O)c2cccc(NC(=O)C3CC3)c2O[C@H]1CN(C)Cc1ccc2c(c1)OCO2	inactive
COc1ccc(S(=O)(=O)Nc2ccc3c(c2)C(=O)N([C@@H](C)CO)C[C@H](C)[C@H](CN(C)S(=O)(=O)c2ccc(Cl)cc2)OCCCC[C@@H](C)O3)cc1	active
C[C@@H]1CN([C@H](C)CO)C(=O)Cc2cc(NC(=O)Nc3ccc(F)cc3)ccc2O[C@@H]1CN(C)C(=O)Nc1ccc(C(F)(F)F)cc1	inactive
C[C@H]1[C@H](NC(=O)/C(=N\OC(C)(C)C(=O)O)c2csc(N)n2)C(=O)N1S(=O)(=O)O	inactive
C[C@H](CO)N1C[C@H](C)[C@H](CN(C)Cc2ccc(C(=O)Nc3ccccc3N)cc2)Oc2ccc(NC(=O)Nc3ccc(F)cc3)cc2C1=O	inactive
C[C@H]1CN([C@@H](C)CO)C(=O)c2cccc(NC(=O)Nc3ccc(C(F)(F)F)cc3)c2O[C@H]1CN(C)CC1CCCCC1	active
C[C@@H]1CN([C@H](C)CO)C(=O)c2cccc(NC(=O)c3ccncc3)c2O[C@H]1CN(C)Cc1ccncc1	inactive
CCS(=O)(=O)Nc1ccc2c(c1)C(=O)N(C)C[C@H](OC)[C@H](C)CN(CCC(F)(F)F)[C@@H](C)CO2	inactive
CN1C(=O)[C@@H]2[C@@H]3C[C@H]4[C@@H](O[C@H]1[C@H]42)[C@H]3O	inactive

From the antibiotic and cytotoxicity screens of Wong et al. (2023)
